Data taken from article PMC11006913.
Where a chain is given by its changes, count along the chain named.

What was measured:
Test in all cases: PBM; 200 nM protein, PBS
Details in all cases: dsDNA, one strand shown
SIX6 [1] = molecular target: T1, SIX6 (Homo sapiens, UniProt O95475 114-200, L167I)
T1 sequence: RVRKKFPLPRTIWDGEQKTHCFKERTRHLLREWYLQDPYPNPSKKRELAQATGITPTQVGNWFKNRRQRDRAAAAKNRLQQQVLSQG

SIX6 [2] = molecular target: T2, SIX6 (Homo sapiens, UniProt O95475 114-200, L143V)
T2 sequence: T1 sequence with L30V, I54L

SIX6 [3] = molecular target: T3, SIX6 (Homo sapiens, UniProt O95475 114-200, H141N)
T3 sequence: T1 sequence with H28N, I54L

SIX6 [4] = molecular target: T4, SIX6 (Homo sapiens, UniProt O95475 114-200, T165P)
T4 sequence: T1 sequence with T52P, I54L

SIX6 [5] = molecular target: T5, SIX6 (Homo sapiens, UniProt O95475 114-200, L167M)
T5 sequence: T1 sequence with I54M

SIX6 [6] = molecular target: T6, SIX6 (Homo sapiens, UniProt O95475 114-200, L143M)
T6 sequence: T1 sequence with L30M, I54L

SIX6 [7] = molecular target: T7, SIX6 (Homo sapiens, UniProt O95475 114-200, L143I)
T7 sequence: T1 sequence with L30I, I54L

HOXB6 = HOXB6 (Homo sapiens, UniProt P17509 132-218, K202E)
SIX6 [8] = molecular target: T8, SIX6 (Homo sapiens, UniProt O95475 114-200, T165G)
T8 sequence: T1 sequence with T52G, I54L

SIX6 [9] = molecular target: T9, SIX6 (Homo sapiens, UniProt O95475 114-200, T139Q)
T9 sequence: T1 sequence with T26Q, I54L

SIX6 [10] = molecular target: T10, SIX6 (Homo sapiens, UniProt O95475 114-200, T165A)
T10 sequence: T1 sequence with T52A, I54L

SIX6 [11] = molecular target: T11, SIX6 (Homo sapiens, UniProt O95475 114-200, L167V)
T11 sequence: T1 sequence with I54V

SIX6 [12] = molecular target: T12, SIX6 (Homo sapiens, UniProt O95475 114-200)
T12 sequence: T1 sequence with I54L

SIX6 [13] = molecular target: T13, SIX6 (Homo sapiens, UniProt O95475 114-200, T165I)
T13 sequence: T1 sequence with T52I, I54L

Chain of HOXB6 (P17509 132-218 K202E): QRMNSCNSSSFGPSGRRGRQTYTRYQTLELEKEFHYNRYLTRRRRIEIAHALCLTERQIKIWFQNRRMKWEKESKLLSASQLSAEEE

Sequence | binding signal (SIX6 [1]) | binding signal (SIX6 [2]) | binding signal (SIX6 [3]) | binding signal (SIX6 [4]) | binding signal (SIX6 [5]) | binding signal (SIX6 [6]) | binding signal (SIX6 [7]) | binding signal (HOXB6) | binding signal (SIX6 [8]) | binding signal (SIX6 [9]) | binding signal (SIX6 [10]) | binding signal (SIX6 [11]) | binding signal (SIX6 [12]) | binding signal (SIX6 [13])
AACGCGGC | 8.99 upbm affinity estimate (log intensity, higher = more binding, comparable within an allelic series) | 8.99 upbm affinity estimate (log intensity, higher = more binding, comparable within an allelic series) | 8.99 upbm affinity estimate (log intensity, higher = more binding, comparable within an allelic series) | 9.03 upbm affinity estimate (log intensity, higher = more binding, comparable within an allelic series) | 8.95 upbm affinity estimate (log intensity, higher = more binding, comparable within an allelic series) | 9.03 upbm affinity estimate (log intensity, higher = more binding, comparable within an allelic series) | 8.92 upbm affinity estimate (log intensity, higher = more binding, comparable within an allelic series) | 9.12 upbm affinity estimate (log intensity, higher = more binding, comparable within an allelic series) | 8.8 upbm affinity estimate (log intensity, higher = more binding, comparable within an allelic series) | 8.99 upbm affinity estimate (log intensity, higher = more binding, comparable within an allelic series) | 8.84 upbm affinity estimate (log intensity, higher = more binding, comparable within an allelic series) | 8.94 upbm affinity estimate (log intensity, higher = more binding, comparable within an allelic series) | 8.94 upbm affinity estimate (log intensity, higher = more binding, comparable within an allelic series) | 8.96 upbm affinity estimate (log intensity, higher = more binding, comparable within an allelic series)
CCCCAGCG | 9.09 upbm affinity estimate (log intensity, higher = more binding, comparable within an allelic series) | 8.99 upbm affinity estimate (log intensity, higher = more binding, comparable within an allelic series) | 9.25 upbm affinity estimate (log intensity, higher = more binding, comparable within an allelic series) | 9.01 upbm affinity estimate (log intensity, higher = more binding, comparable within an allelic series) | 9.24 upbm affinity estimate (log intensity, higher = more binding, comparable within an allelic series) | 9.04 upbm affinity estimate (log intensity, higher = more binding, comparable within an allelic series) | 9 upbm affinity estimate (log intensity, higher = more binding, comparable within an allelic series) |  | 9.14 upbm affinity estimate (log intensity, higher = more binding, comparable within an allelic series) | 9.23 upbm affinity estimate (log intensity, higher = more binding, comparable within an allelic series) | 9.18 upbm affinity estimate (log intensity, higher = more binding, comparable within an allelic series) | 9.13 upbm affinity estimate (log intensity, higher = more binding, comparable within an allelic series) | 9.15 upbm affinity estimate (log intensity, higher = more binding, comparable within an allelic series) | 9.2 upbm affinity estimate (log intensity, higher = more binding, comparable within an allelic series)
CTGGCCCA | 8.9 upbm affinity estimate (log intensity, higher = more binding, comparable within an allelic series) | 8.81 upbm affinity estimate (log intensity, higher = more binding, comparable within an allelic series) | 8.95 upbm affinity estimate (log intensity, higher = more binding, comparable within an allelic series) | 8.96 upbm affinity estimate (log intensity, higher = more binding, comparable within an allelic series) | 8.89 upbm affinity estimate (log intensity, higher = more binding, comparable within an allelic series) | 8.86 upbm affinity estimate (log intensity, higher = more binding, comparable within an allelic series) | 8.87 upbm affinity estimate (log intensity, higher = more binding, comparable within an allelic series) |  | 8.92 upbm affinity estimate (log intensity, higher = more binding, comparable within an allelic series) | 8.93 upbm affinity estimate (log intensity, higher = more binding, comparable within an allelic series) | 8.92 upbm affinity estimate (log intensity, higher = more binding, comparable within an allelic series) | 8.88 upbm affinity estimate (log intensity, higher = more binding, comparable within an allelic series) | 8.94 upbm affinity estimate (log intensity, higher = more binding, comparable within an allelic series) | 8.95 upbm affinity estimate (log intensity, higher = more binding, comparable within an allelic series)
CCCTAGGG | 8.88 upbm affinity estimate (log intensity, higher = more binding, comparable within an allelic series) | 8.72 upbm affinity estimate (log intensity, higher = more binding, comparable within an allelic series) | 8.93 upbm affinity estimate (log intensity, higher = more binding, comparable within an allelic series) | 8.83 upbm affinity estimate (log intensity, higher = more binding, comparable within an allelic series) | 8.9 upbm affinity estimate (log intensity, higher = more binding, comparable within an allelic series) | 8.91 upbm affinity estimate (log intensity, higher = more binding, comparable within an allelic series) | 8.92 upbm affinity estimate (log intensity, higher = more binding, comparable within an allelic series) |  | 8.95 upbm affinity estimate (log intensity, higher = more binding, comparable within an allelic series) | 9.15 upbm affinity estimate (log intensity, higher = more binding, comparable within an allelic series) | 8.86 upbm affinity estimate (log intensity, higher = more binding, comparable within an allelic series) | 9.08 upbm affinity estimate (log intensity, higher = more binding, comparable within an allelic series) | 8.85 upbm affinity estimate (log intensity, higher = more binding, comparable within an allelic series) | 8.92 upbm affinity estimate (log intensity, higher = more binding, comparable within an allelic series)
